Measured values: PubChem BioAssay (NCI)
About 79,000 compounds went through this panel and 15% of them were active in at least one assay; those are over-represented in the sample as a whole. Calls of active or inactive are those of the source. Cut-off read from the data, not from the text of the source: active = growth inhibition above about 70%; inactive = the rest.

Columns and labels:
[1] = NCI Yeast Anticancer Drug Screen. Data for the rad52 strain (AID 147);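 note: 0% = growth of vehicle-treated control cultures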; details: S. cerevisiae rad52 mutant growth inhibition, stronger effect = higher value
Procedure, shortened: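 Vehicle-treated cultures served as the reference for growth inhibition of compound-exposed yeast bearing a DNA repair mutation.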

[2] = NCI Yeast Anticancer Drug Screen. Data for the wt1 strain (AID 149);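 note: 0% = growth of vehicle-treated wt1 cultures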; details: S. cerevisiae wt1 strain (SPY 50644) growth inhibition, stronger effect = higher value
Procedure, shortened: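 Each compound is tested on wt1 yeast and the loss of growth versus vehicle gives the inhibition value.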

[3] = NCI Yeast Anticancer Drug Screen. Data for the rad50EPP+ strain (AID 151);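 note: 0% = growth of vehicle-treated control cultures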; details: S. cerevisiae rad50 mutant strain, stronger effect = higher value
Procedure, shortened: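 In this screen, rad50EPP+ yeast were exposed to compounds. Growth inhibition was scored against vehicle-treated controls.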

[4] = NCI Yeast Anticancer Drug Screen. Data for the mgt1 strain (AID 153); details: S. cerevisiae mgt1 mutant growth inhibition, stronger effect = higher value
Procedure, shortened: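 mgt1 strain exposed; growth vs vehicle control recorded as inhibition.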

[5] = NCI Yeast Anticancer Drug Screen. Data for the rad50 strain (AID 155);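 note: 0% = growth of vehicle-only cultures of the same strain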; details: S. cerevisiae rad50 strain growth inhibition, stronger effect = higher value
Procedure, shortened: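 Vehicle-treated cultures provide the reference for the growth inhibition reported for compound-exposed, repair-deficient yeast.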

[6] = NCI Yeast Anticancer Drug Screen. Data for the mec2-1 strain (AID 157); details: S. cerevisiae mec2-1 strain, stronger effect = higher value
Procedure, shortened: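 Vehicle-treated cultures served as reference for growth inhibition of compound-exposed mec2-1 yeast.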

[7] = NCI Yeast Anticancer Drug Screen. Data for the rad14 strain (AID 159);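 note: 0% = growth of vehicle-treated control cultures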; details: S. cerevisiae rad14 strain growth inhibition, stronger effect = higher value
Procedure, shortened: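 Inhibition of growth is reported for a repair-deficient yeast mutant following compound treatment, calculated relative to cultures that received vehicle.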

[8] = NCI Yeast Anticancer Drug Screen. Data for the sgs1 mgt1 strain (AID 161);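 note: 0% = growth of cultures given vehicle only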; details: S. cerevisiae sgs1 mgt1 strain, stronger effect = higher value
Procedure, shortened: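 Test agents were incubated with a DNA-repair-mutant yeast strain. Growth was then read and compared against vehicle-treated controls.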

[9] = NCI Yeast Anticancer Drug Screen. Data for the CLN2oe strain (AID 163);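 note: 0% = growth of vehicle-only control cultures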; details: S. cerevisiae CLN2oe strain, stronger effect = higher value
Procedure, shortened: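 Inhibition relative to vehicle-treated yeast is reported. Cells: strain with genetic alteration in cell-cycle control, grown with compound.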

[10] = NCI Yeast Anticancer Drug Screen. Data for the cln2 rad14 strain (AID 165);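 note: 0% = growth equal to vehicle treated cultures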; details: S. cerevisiae cln2 rad14 strain, stronger effect = higher value
Procedure, shortened: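 Each compound was tested on cln2 rad14 yeast. Inhibition of growth was calculated against vehicle-exposed controls.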

[11] = NCI Yeast Anticancer Drug Screen. Data for the bub3 strain (AID 167); details: S. cerevisiae bub3 mutant strain, stronger effect = higher value
Procedure, shortened: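 Mutant yeast screening strain plus compound; vehicle-treated cultures serve as the 0% inhibition reference.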

[12] = NCI Yeast Anticancer Drug Screen. Data for the wt2 strain (AID 169); details: S. cerevisiae wt2 strain growth inhibition, stronger effect = higher value
Procedure, shortened: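 Inhibition of yeast growth was determined after compound treatment, normalised to controls receiving only vehicle.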

[13] = NCI Yeast Anticancer Drug Screen. Data for the mlh1 strain (AID 171);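 note: 0% = growth of vehicle-treated control cultures of the same strain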; details: S. cerevisiae mlh1 strain growth inhibition, stronger effect = higher value
Procedure, shortened: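 Vehicle-normalised growth inhibition of a repair- or checkpoint-altered yeast strain following compound treatment.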

[14] = NCI Yeast Anticancer Drug Screen. Data for the sgs1 strain (AID 173);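 note: 0% = growth of vehicle-only control cultures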; details: S. cerevisiae sgs1 mutant, stronger effect = higher value
Procedure, shortened: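 Screen format: yeast with repair or checkpoint alterations, compound exposure, growth read relative to vehicle.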

[15] = NCI Yeast Anticancer Drug Screen. Data for the mlh1 rad18 strain (AID 175); details: S. cerevisiae mlh1 rad18 strain growth inhibition, stronger effect = higher value
Procedure, shortened: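 Vehicle-treated cultures served as the reference for growth inhibition in a yeast strain carrying DNA damage repair alterations exposed to each compound.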

[16] = NCI Yeast Anticancer Drug Screen. Data for the rad18 strain (AID 177); details: S. cerevisiae rad18 mutant growth inhibition, stronger effect = higher value
Procedure, shortened: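 Test articles were incubated with altered yeast defective in DNA damage repair. Results are given as inhibition of growth versus vehicle.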

[17] = at 5.0 µM (retest, dose inferred, filed as 0.5)
[18] = at 50.0 µM (retest, dose inferred, filed as 5.0)

Measured: growth inhibition

Cc1cc(C)c(NC(=S)NC(=O)c2ccccc2)cc1C
inactive: [1]; at 1.2 µM -33% | [1]; at 3.7 µM -58% | [1]; at 11.0 µM -54% | [1]; at 33.0 µM -41% | [1]; at 100.0 µM -44% | [2]; at 1.2 µM -46% | [2]; at 3.7 µM -29% | [2]; at 11.0 µM -39% | [2]; at 33.0 µM -17% | [2]; at 100.0 µM -14% | [3]; at 1.2 µM -44% | [3]; at 3.7 µM -41% | [3]; at 11.0 µM -25% | [3]; at 33.0 µM -18% | [3]; at 100.0 µM -5% | [4]; at 1.2 µM -57% | [4]; at 3.7 µM -54% | [4]; at 11.0 µM -25% | [4]; at 33.0 µM 26% | [4]; at 100.0 µM 37% | [5]; at 1.2 µM -50% | [5]; at 3.7 µM -52% | [5]; [17] -13% | [5]; at 11.0 µM -52% | [5]; at 33.0 µM -39% | [5]; [18] -4% | [5]; at 50.0 µM 18.4% | [5]; at 100.0 µM -21% | [6]; at 1.2 µM -41% | [6]; at 3.7 µM -61% | [6]; [17] -16% | [6]; at 11.0 µM -49% | [6]; at 33.0 µM -46% | [6]; [18] 4% | [6]; at 50.0 µM -0.25% | [6]; at 100.0 µM -11% | [7]; at 1.2 µM -40% | [7]; at 3.7 µM -48% | [7]; at 11.0 µM -40% | [7]; at 33.0 µM -16% | [7]; at 100.0 µM -9% | [8]; [17] -7% | [8]; [18] 41% | [8]; at 50.0 µM 25.3% | [9]; at 1.2 µM -63% | [9]; at 3.7 µM -78% | [9]; at 11.0 µM -58% | [9]; at 33.0 µM -64% | [9]; at 100.0 µM -57% | [10]; [17] -4% | [10]; [18] 15% | [10]; at 50.0 µM 2.25% | [11]; at 1.2 µM -21% | [11]; at 3.7 µM -17% | [11]; [17] 8% | [11]; at 11.0 µM 38% | [11]; at 33.0 µM 65% | [11]; at 50.0 µM 49.6% | [11]; at 100.0 µM 62% | [12]; at 1.2 µM -43% | [12]; at 3.7 µM -49% | [12]; at 11.0 µM -43% | [12]; at 33.0 µM -4% | [12]; at 100.0 µM 22% | [13]; at 1.2 µM -34% | [13]; at 3.7 µM -20% | [13]; at 11.0 µM -7% | [13]; at 33.0 µM 34% | [13]; at 100.0 µM 32% | [14]; at 1.2 µM -62% | [14]; at 3.7 µM -54% | [14]; at 11.0 µM -45% | [14]; at 33.0 µM -3% | [14]; at 100.0 µM -1% | [15]; [17] -37% | [15]; [18] -12% | [15]; at 50.0 µM 8.65% | [16]; at 1.2 µM -75% | [16]; at 3.7 µM -62% | [16]; at 11.0 µM -73% | [16]; at 33.0 µM -41% | [16]; at 100.0 µM -46%
active: [11]; [18] 79%

COC(=O)CC1CCc2c(ccc3ccccc23)C1(C)C(=O)OC (stereo unspecified)
active: [8]; [18] 80% | [11]; [18] 75% | [11]; at 100.0 µM 71% | [14]; at 100.0 µM 79%
inactive: [1]; at 1.2 µM -1% | [1]; at 3.7 µM 2% | [1]; at 11.0 µM 14% | [1]; at 33.0 µM 5% | [1]; at 100.0 µM 32% | [2]; at 1.2 µM -2% | [2]; at 3.7 µM -4% | [2]; at 11.0 µM 7% | [2]; at 33.0 µM -10% | [2]; at 100.0 µM -1% | [3]; at 1.2 µM 5% | [3]; at 3.7 µM 16% | [3]; at 11.0 µM 16% | [3]; at 33.0 µM 48% | [3]; at 100.0 µM 45% | [4]; at 1.2 µM -3% | [4]; at 3.7 µM 0% | [4]; at 11.0 µM -2% | [4]; at 33.0 µM 17% | [4]; at 100.0 µM 53% | [5]; at 1.2 µM 1% | [5]; at 3.7 µM 2% | [5]; [17] -5% | [5]; at 11.0 µM 10% | [5]; at 33.0 µM 15% | [5]; [18] 21% | [5]; at 50.0 µM 15.3% | [5]; at 100.0 µM 37% | [6]; at 1.2 µM -3% | [6]; at 3.7 µM -2% | [6]; [17] -5% | [6]; at 11.0 µM -2% | [6]; at 33.0 µM -7% | [6]; [18] 28% | [6]; at 50.0 µM -1.05% | [6]; at 100.0 µM 6% | [7]; at 1.2 µM -2% | [7]; at 3.7 µM 1% | [7]; at 11.0 µM 2% | [7]; at 33.0 µM -5% | [7]; at 100.0 µM 10% | [8]; [17] -2% | [8]; at 50.0 µM 66% | [9]; at 1.2 µM -4% | [9]; at 3.7 µM -5% | [9]; at 11.0 µM -11% | [9]; at 33.0 µM -21% | [9]; at 100.0 µM 0% | [10]; [17] -3% | [10]; [18] 11% | [10]; at 50.0 µM 1.4% | [11]; at 1.2 µM 3% | [11]; at 3.7 µM 2% | [11]; [17] 2% | [11]; at 11.0 µM 6% | [11]; at 33.0 µM 46% | [11]; at 50.0 µM 63.5% | [12]; at 1.2 µM 1% | [12]; at 3.7 µM -8% | [12]; at 11.0 µM -1% | [12]; at 33.0 µM -5% | [12]; at 100.0 µM 12% | [13]; at 1.2 µM -5% | [13]; at 3.7 µM -2% | [13]; at 11.0 µM 0% | [13]; at 33.0 µM 14% | [13]; at 100.0 µM 57% | [14]; at 1.2 µM -24% | [14]; at 3.7 µM -30% | [14]; at 11.0 µM -18% | [14]; at 33.0 µM 13% | [15]; [17] -3% | [15]; [18] 54% | [15]; at 50.0 µM 27.6% | [16]; at 1.2 µM -10% | [16]; at 3.7 µM -4% | [16]; at 11.0 µM -2% | [16]; at 33.0 µM -3% | [16]; at 100.0 µM 20%
